Screens as filed in PubChem.
D3 antag: D3 dopamine receptor (human) antagonism; actives 2.5% (n = 360,000); AID 652054; D3R cells, DiscoveRx beta-arrestin luminescence, antagonist mode; stronger effect = lower value; max response, negative = inhibition, %; P35462; in the data active = max response below about -50%; inconclusive = no clear call, values can overlap the other calls; note: % is set by controls: 0 for no effect and ±100 for the full control effect
Target sequence (P35462 whole entry, looked up): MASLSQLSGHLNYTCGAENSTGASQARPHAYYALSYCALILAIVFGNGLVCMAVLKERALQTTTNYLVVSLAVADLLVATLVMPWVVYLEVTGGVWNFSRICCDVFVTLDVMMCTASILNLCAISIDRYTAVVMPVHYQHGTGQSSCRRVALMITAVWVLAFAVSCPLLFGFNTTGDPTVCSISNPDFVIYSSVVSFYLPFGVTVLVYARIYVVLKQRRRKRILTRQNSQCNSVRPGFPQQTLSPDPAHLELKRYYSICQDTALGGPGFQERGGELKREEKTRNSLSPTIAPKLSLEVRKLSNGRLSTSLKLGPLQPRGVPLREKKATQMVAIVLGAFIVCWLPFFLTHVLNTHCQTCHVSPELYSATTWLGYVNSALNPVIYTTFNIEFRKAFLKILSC
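Cells plated overnight at 1500 cells/well, then exposed to library compounds with dopamine controls for 90 minutes at 37 degrees C. DiscoveRx reagent added for 30–60 minutes at room temperature; luminescence read, quantitative HTS format.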
uPA generation: cell surface uPA generation inhibition | cell surface uPA generation assay, qHTS | Potency, µM (series often up to 38.3 µM), for the others: top-dose activity change, negative = inhibition, actives largely listed as inhibitors | actives 0.31% (n = 330,000); active = well fitted inhibition curve with a large enough effect; inconclusive = small, poorly fitted or top-dose-only effect; inactive = no such curve, though single readings can be large or run the other way; tested in mouse RAW 264.7 cells; note: potency is the fitted concentration of half-maximal effect; % is set by controls: 0 for no effect and ±100 for the full control effect; nearly all actives have a fitted effect of over 55% in size
D3 ag: D3 dopamine receptor (human) agonism | D3R DiscoveRx beta-arrestin cells, luminescence, 90 min | max activation, % | actives 0.58% (n = 410,000) | AID 652048; in the data active = max activation above about 30%; note: 0% is about no effect
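Agonist mode: compounds and dopamine controls were applied to plated cells for 90 min at 37 degrees C after an overnight attachment at 1500 cells/well. Luminescent read-out followed 30 - 60 minutes at room temperature with DiscoveRx detection reagent.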
RGS4 inh: blocks human RGS4-accelerated GTP hydrolysis | P49798 | Transcreener GDP fluorescence polarization, RGS4-accelerated GTP hydrolysis | Potency, µM (series often up to 114 µM), for inactives: at the top dose activity change, negative = inhibition, usual class: inhibitors | actives 0.039% (n = 390,000) | AID 504845; active = well fitted inhibition curve with a large enough effect; inconclusive = small, poorly fitted or top-dose-only effect; inactive = no such curve, though single readings can be large or run the other way; note: potency is the fitted concentration of half-maximal effect; % is set by controls: 0 for no effect and ±100 for the full control effect; nearly all actives have a fitted effect of over 75% in size
Target sequence (P49798 whole entry, looked up): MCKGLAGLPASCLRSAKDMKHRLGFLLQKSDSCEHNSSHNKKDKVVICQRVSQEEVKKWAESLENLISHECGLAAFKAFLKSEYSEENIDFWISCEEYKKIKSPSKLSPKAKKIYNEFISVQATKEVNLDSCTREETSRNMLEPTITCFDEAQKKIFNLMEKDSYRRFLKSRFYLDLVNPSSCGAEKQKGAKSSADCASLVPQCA
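MLSMR compounds (23 nl, pin-transferred) preincubated 10 min at room temperature with a 500nM (2x) first reagent, then RGS4 at 900nM (2x) plus Transcreener GDP mix added; fluorescence polarization (620/688 nm) read before and after 90 min at 30 °C.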
Starred values were filed as active, the others as inactive; ? = inconclusive; · = no result shown; [ ] = remark or other dose. This is a sample that favours compounds with a hit; in the whole collection about 3.1% have one here.

SMILES	D3 antag	uPA generation	D3 ag	RGS4 inh
CC(C)C[C@@H](CN)NC(=O)c1nc[nH]c1C(=O)N[C@@H](C)C(=O)CNC[C@H](CC(C)C)NC(=O)c1nc[nH]c1C(=O)N[C@@H](CC(=O)O)C(=O)O	-24.2	-13.3%	0.0	-17.9%
NC(=O)[C@H](Cc1cc2ccccc2s1)NC(=O)[C@@H]1CC2(CC(c3cccc(NC(=O)[C@@H]4CCC(=O)N4)c3)=NO2)CN1C(=O)/C=C/c1c(F)cccc1Cl (some centres not stated)	9.2	2.7%	34.1*	?
O=C(NC1CCN(Cc2ccccc2)CC1)c1ccccc1	-80.7*	9.0%	-19.3	-7.8%
Cc1cc(C)nc(S/C=C/C(=O)c2ccccc2F)n1	-84.6*	-6.3%	-17.1	?
COc1ccc(-c2nc(S(=O)(=O)c3ccc(Cl)cc3)c(NCc3ccccc3)o2)cc1	·	·	-15.7	-12.3%
COc1ccc(-c2cn(CCC(=O)O)c(-c3ccc(Cl)nc3)n2)cc1	37.2	-10.4%	51.5*	-2.0%
N#Cc1ccc(CSc2nc(N)cc(N)n2)cc1	-55.2*	2.0%	-10.9	-8.8%
CC(C)(C)c1ccc(OCCN2CCCC2)cc1	-93.5*	2.5%	-20.4	-6.1%
CCOc1ccccc1NC(=O)c1nnn(CC(=O)Nc2ccccc2CC)c1N	·	·	3.4	9.5%
COc1cccc(C(=O)C2CCCN(C/C=C/c3ccccc3OC)C2)c1 (configuration not stated)	-6.7	-4.4%	-19.8	-13.5%
Cc1cc(Br)ccc1NC(=O)c1cn(C2CCCC2)c(=O)c2c1c1ccccc1n2C	·	·	9.4	-19.7%
Cn1nc(-c2ccccc2F)c2cc(C(=O)N3CCN(c4ccccc4F)CC3)sc21	·	·	50.7*	-15.5%
Oc1ccc2ccccc2c1SSc1c(O)ccc2ccccc12	·	·	·	1.68µM*
C[C@H](CO)N1C[C@H](C)[C@@H](CN(C)C(=O)NC2CCCCC2)Oc2ccc(NC(=O)Nc3ccc(C(F)(F)F)cc3)cc2C1=O	29.0	11.6%	53.6*	-23.3%
CCOc1ccc(CN2CCN(C(=O)c3ccco3)CC2)cc1	0.0	1.9%	25.4	5.0%
Cc1cc(-c2nn(-c3ccccc3F)cc2CN2CCCC(CO)C2)c(C)s1 (configuration not stated)	-52.9*	-0.9%	-4.3	-29.8%
c1nc(N2CCN(Cc3ccc4c(c3)OCO4)CC2)c2[nH]cnc2n1	-62.0*	-3.2%	-8.5	-12.0%
CC(C)(CNC(=O)c1ccccc1NS(C)(=O)=O)N1CCCCC1	-58.1*	·	-20.6	-8.9%
Cc1ccc(SCc2cn3c(C)csc3n2)cc1	-52.9*	-27.5%	-23.9	9.4%
O=C(COc1ccccc1)NCC(=O)N/N=C/c1ccc(Cl)cc1	-7.3	-1.9%	-1.0	23.6%
CC1CCN(C(C)C(=O)Nc2ccccc2-c2ccccc2)CC1 (configuration not stated)	-56.0*	8.6%	-6.0	-13.7%
Cc1cccc(NC(=O)CSc2nc3ccccc3nc2N2CCOCC2)c1C	·	·	3.7	-6.8%
CCOC(=O)c1ccc(OCCN2C[C@H](O)[C@@H](O)[C@H](O)[C@H]2CO)cc1	·	·	-6.4	·
CCCSc1ncc(Cl)c(C(=O)Nc2sc3c(c2C(=O)NCC)CCCC3)n1	·	·	8.3	1.7%
CCCCSCCCNC(=O)c1c[nH]c2ccc(S(=O)(=O)Nc3cccc(OC)c3)cc2c1=O	·	·	6.9	-43.3%
SMILES	D3 antag	uPA generation	D3 ag	RGS4 inh
Cn1nc(C(F)(F)F)cc1C(=O)NC1CCCCCC1	32.1	·	40.4*	3.5%
C[N+](C)(CCOc1ccccc1)Cc1cccs1	·	·	-13.4	·
COc1ccc(F)cc1-c1cc(C(=O)NCc2ccc(C(F)(F)F)cc2)[nH]n1	-73.2*	·	-20.7	·
Cc1ccc(-c2c(C)n3c4c(=O)n(C)c(=O)n(C)c4nc3n2CCCO)cc1	·	·	37.0*	5.9%
COc1ccc(S(=O)(=O)NCC(c2ccc(N(C)C)cc2)N2CCOCC2)cc1 (configuration not stated)	·	·	-13.4	-41.0%
COc1ccc(Cc2nc3ccccc3n2Cc2ccccc2F)cc1	·	·	2.2	19.0%
CCOc1ccc(CCNC(=O)c2cnc3sc(N4CCCCCC4)nn3c2=O)cc1	·	·	14.6	18.2%
CCOC(=O)N=S(N)(=O)c1ccccc1 (configuration not stated)	15.6	·	32.2*	-0.3%
Cc1ccc(Cl)cc1-n1nnc(-c2nc(-c3ccc4c(c3)OCO4)no2)c1C	·	·	-16.0	12.6%
Oc1ccc(Cl)c2cccnc12	-59.1*	-8.4%	-17.1	-18.9%
CN(CCCNC(=O)CCCOc1cc(=O)n(C)c2ccccc12)Cc1ccccc1	-9.6	?	-0.4	-28.9%
OCC1NCC(O)C(O)C1O (configuration not stated)	·	·	·	-11.9%[56.9 µM]
CCOC(=O)c1ccc(NC(=O)c2cc(=O)c3ccc(C)c(C)c3o2)cc1	·	·	4.5	23.0%
CC1(C)Cc2c(sc(NC(=O)c3ccc(C(=O)c4ccccc4)cc3)c2C#N)C(C)(C)N1	-57.1*	-0.1%	-18.5	-16.2%
Cc1nc2ccc(S(=O)(=O)NC(C(=O)NCc3ccc(Cl)cc3)C(C)C)cc2s1 (configuration not stated)	·	·	8.2	-14.9%
COC(=O)N/N=C/c1cc(N=Nc2ccccc2)ccc1O	-63.5*	0.0%	-26.6	-15.6%
O=C(Nc1ccc(Oc2ccccc2)cc1)C1CCCO1 (configuration not stated)	-79.0*	5.7%	-3.9	-7.8%
CN(C)c1ccc(NC(=O)CN2CCC(C(=O)c3ccc(F)cc3)CC2)cc1	-81.6*	·	-27.2	-7.1%
Cn1c(SCC(=O)NCCC2=CCCCC2)nnc1C(F)(F)F	-70.0*	·	-5.0	·
CN1CCN(C2=C(Cl)C(=O)N(c3ccc(Cl)cc3)C2=O)CC1	-82.6*	-8.1%	4.7	-38.6%
CCCn1c(=N)c(C(=O)NC(C)c2ccccc2)cc2c(=O)n3ccccc3nc21 (configuration not stated)	·	·	1.4	14.1%
COc1ccc(S(=O)(=O)N2CCCCC2)cc1NC(=O)c1ccc2c(c1)OCO2	8.8	0.5%	-0.6	15.4%
COc1ccc(C(=O)NCC(c2ccc(F)cc2)N2CCOCC2)cc1S(=O)(=O)N1CCCC1 (configuration not stated)	8.4	1.2%	7.7	-17.9%
CCN(CC)CCCC(C)Nc1c2ccc(Cl)cc2nc2ccc(OC)cc12 (configuration not stated)	·	·	1.6	21.2µM*
COc1cccc(OC)c1OCCN1CCN(C(c2ccccc2)c2ccccc2)CC1	-108.8*	-28.0%	-5.5	32.7%
SMILES	D3 antag	uPA generation	D3 ag	RGS4 inh
CCCCn1c(SCC(=O)N2CCC(C)CC2)nc2ccsc2c1=O	10.7	·	30.2*	20.6%
O=C(Nc1ccccc1)c1nc[nH]c1C(=O)NCCNC(=O)c1[nH]cnc1C(=O)Nc1ccccc1	134.0	2.4%	69.0*	-44.2%
Cc1cc(=O)oc2cc(OCCSCCN3CCCCC3)ccc12	-65.5*	-10.8%	-12.3	22.3%
N#Cc1c(N2CCN(C(=O)c3ccco3)CC2)nc(-c2ccccc2)c2c1CCCC2	17.8	?	37.5*	?
CCN(CC)c1ccc2c(C)c(CN3CCOCC3)c(=O)oc2c1	-75.2*	-0.1%	-6.1	-9.9%
Cc1cccnc1Nc1nc(-c2ccccc2)cs1	29.2	-13.3%	-1.4	-15.3%
CCN(CC)S(=O)(=O)c1ccc(NC(=O)[C@H](CSCc2ccccc2)N2Cc3ccccc3C2=O)cc1	·	·	1.8	13.4%
Cc1ccc(-c2c[n+](CC(=O)Nc3ccc(C)cc3C)c3n2CCC3)cc1	?	-1.7%	-20.6	2.2%
Cc1ccc(CC(=O)NCCN2CCOCC2)cc1	-8.0	5.1%	58.0*	18.3%
SC(COCc1ccccc1)CN1CCN(Cc2ccc3c(c2)OCO3)CC1 (configuration not stated)	-55.2*	-3.2%	-16.3	-11.6%
